Out of some 69,000 compounds screened, about 8,600 (12%) showed an effect of 50% or more. Shown is part of a subset that was picked to be rich in strong results.
Each molecule was assayed on Plasmodium berghei (assay: Screen against P. berghei liver stage (PbLuc), transformed with Luciferase, at 10uM). Settings: tested at 10 uM.
Type: functional, HepG2

In order of rising INHIBITION:
1. Cn1cc(N2C[C@@H]3CN(Cc4ccoc4)C[C@@H]3C2=O)cn1  -75%
2. CCCOC(=O)N1CCCn2nc(C(=O)Nc3ccccc3)cc2C1  -34.4%
3. O=C(NCCn1ccnc1)N1CCN(Cc2cccnc2)CC1  -33.7%
4. COCCC(=O)N1CCC(C(=O)c2cc(C)cnc2N)CC1  -26.2%
5. COc1cc(C)ccc1OCCC(=O)N1CCC(C(N)=O)C1 (stereo not drawn)  -24.9%
6. Cn1cc(N2CC3(CCN(CC4CCOCC4)CC3)OCC2=O)cn1  -24.5%
7. O=C(c1cnc(-c2ncccn2)s1)N1CCCC1Cn1cccn1 (stereo not drawn)  -24.3%
8. Cc1cnc(N)c(C(=O)C2CCN(C(=O)c3cnc(C)cn3)CC2)c1  -20.2%
9. O=C(CCc1cc2n(n1)CCNC2)NCCS(=O)(=O)N1CCCC1  -18.1%
10. CCS(=O)(=O)N1CCC2(CC(=O)N(c3cnn(C)c3)C2)C1 (stereo not drawn)  -13.7%
11. CC(C)(C)C(=O)N1CCCC1c1nccnc1Cl (stereo not drawn)  -7.66%
12. CC(=O)N1CCN(C(C)C)CC(COc2ccccc2)C1 (stereo not drawn)  -6.92%
13. CC(Cn1cccn1)NC(=O)N1CCN(Cc2ccncc2)CC1 (stereo not drawn)  -4.94%
14. CC(C)(C)NC(=O)N1CCN(Cc2cccnc2)CC1  -2.93%
15. Cc1cnc(N)c(C(=O)C2CCN(C(=O)c3cnc(C)nc3C)CC2)c1  -2.11%
16. CC(C)C(NCc1ccc(Cn2cncn2)cc1)c1ccccc1 (stereo not drawn)  -1.33%
17. O=C1[C@H]2CN(CC3CCOCC3)C[C@H]2CN1c1ccsc1  5.63%
18. COCC(=O)N1CCC(c2cc(-c3ccc(N)nc3)cc(C)n2)CC1  7.19%
19. Cc1cc(C)n(CCCN(CCN2CCOCC2)Cc2ccco2)n1  7.6%
20. Cn1cc(N2C[C@@H]3CN(S(=O)(=O)C4CC4)C[C@@H]3C2=O)cn1  9.79%
21. CN1CCOC2(CCCN(C(=O)C3CCCCC3)C2)C1 (stereo not drawn)  9.97%
22. CNc1ncccc1CN1CCC1c1cc(N)nc(C)n1 (stereo not drawn)  10.9%
23. Cc1cnc(N)c(C(=O)C2CCN(C(=O)C3CCC3)CC2)c1  13.5%
24. Cc1cccc(CN2CCc3ncnc(Oc4cccnc4)c3CC2)n1  18.5%
25. O=C(NCCNc1cnccn1)N1CCCC1  19.4%
26. COC(=O)C1CN(Cc2nc(C(C)(C)C)cs2)C[C@@H](C)O1 (stereo partly drawn)  21.7%
27. O=C(CCc1cc2n(n1)CCCN(CCc1ccccc1)C2)NC1CC1  24.1%
28. Cc1cc(F)ccc1C(=O)N1CCN(C)C2(CCC(=O)N(C)CC2)C1 (stereo not drawn)  25.8%
29. COCCN(CCOC)Cc1nc2c(cnn2C)c(=O)[nH]1  27.8%
30. O=C(CCn1c(C(F)(F)F)cc2cccnc21)N1CCC(O)CC1  29.2%
31. CC(Cn1ccnc1)NC(=O)N1CCN(Cc2cccnc2)CC1 (stereo not drawn)  31.8%
32. O=C1[C@H]2CN(Cc3ccncc3)C[C@H]2CN1c1cncnc1  32.8%
33. CN1CCn2nc(-c3nc4ccccc4n3C)cc2C1  36.4%
34. CC(=O)N1CCC(C(=O)c2cc(C)cnc2N)CC1  39.2%
35. Cn1c2ncccc2c(=O)n1CC(=O)Nc1ccc(F)c(F)c1  41.8%
36. CCOC(=O)C(C)NC(=O)N1CCN(c2nc3ccccc3n2C)CC1 (stereo not drawn)  45%
37. Cc1nc(C)c(C(=O)N2CCCC2(C)C(=O)NC2CCCC2)o1 (stereo not drawn)  46.2%
38. Cn1nc(CN2CCCCC2)c2c1CN(C(=O)c1cccc(C#N)c1)C2  46.3%
39. O=C(NCCNc1cnccn1)N1CCCCCC1  47%
40. Cc1ccc(-c2nc(CNC3CCc4ncnn4C3)cs2)cc1 (stereo not drawn)  47.55%
41. CC(C)c1ccc(CNC(c2ccc(F)cn2)C(C)C)cc1 (stereo not drawn)  48.9%
42. Cc1cnc(N)c(C(=O)C2CCN(C(=O)c3ccccc3F)CC2)c1  56.9%
43. Cn1c(-c2cc3n(n2)CCCN(CC(=O)O)C3)nc2ccccc21  57.1%
44. O=C(NCCNc1ncccn1)N1CCN(Cc2cccnc2)CC1  57.8%
45. COCC(=O)N1CCC(C(=O)c2cc(C)cnc2N)CC1  58.1%
46. Cn1cc(N2CC[C@@H]3CN(Cc4ccncc4)C[C@H]3C2=O)cn1  58.4%
47. CCS(=O)(=O)N1C[C@H]2CN(c3cnn(C)c3)C(=O)[C@H]2C1  60%
48. CCCOC(=O)N1CCn2nc(-c3nc4ccccc4n3C)cc2C1  61.1%
49. O=C(NCCNc1cnccn1)N1CCN(Cc2cccnc2)CC1  65.5%
50. Cn1cc(N2C[C@@H]3CN(CC4CCOCC4)C[C@@H]3C2=O)cn1  68.4%
51. C=C(C)C(=O)N1CCC(C(=O)c2cc(C)cnc2N)CC1  68.8%
52. CC(C)C(NCc1ccc(Cn2cncn2)cc1)c1ccc(F)cn1 (stereo not drawn)  71.2%
53. CC(Cn1cccn1)NC(=O)N1CCN(Cc2cccnc2)CC1 (stereo not drawn)  74.6%
